Measured values published in PubChem BioAssay AID2313 (Broad Institute, 2010).
The whole screen tested about 22,000 compounds, of which about 460 (2.1%) were called active. Inconclusive results (about 2%) are left out.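 Rule for the calls: active = mean inhibition across valid replicates above about 65% (limit read from the data); inconclusive = mean under the limit, yet half or more replicates past it; inactive = the rest.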 Shown is part of a subset that was picked to be rich in actives.

assay: Hedgehog pathway signaling inhibitors, primary screen, luminescence, Shh-LIGHT2 cells, Gli-luciferase (AID 2313); conditions: Shh-LIGHT2 Gli-luciferase reporter, 30 h; hits give high values;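 note: pathway switched on by Shh-conditioned medium diluted 1 in 25 in low serum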

Structure (SMILES) | inhibition
C[C@H]1CN([C@@H](C)CO)C(=O)Cc2cc(N(C)C)ccc2O[C@@H]1CN(C)Cc1ccc(-c2ccccc2)cc1 | 33.2% (inactive)
Cc1ccc(S(=O)(=O)Nc2ccc3c(c2)C(=O)N([C@H](C)CO)C[C@H](C)[C@@H](CN(C)S(=O)(=O)c2cccs2)O3)cc1 | -5.89% (inactive)
Cc1noc(C)c1NC(=O)Nc1ccc2c(c1)C(=O)N([C@@H](C)CO)C[C@H](C)[C@H](CN(C)S(=O)(=O)c1ccc(Cl)cc1)O2 | -26.2% (inactive)
C[C@H]1CN([C@@H](C)CO)C(=O)Cc2cc(NS(=O)(=O)c3ccc(F)cc3)ccc2O[C@H]1CN(C)Cc1ccc(C(F)(F)F)cc1 | 30.1% (inactive)
C=CC1(C)C=C2CCC3C(C)(C)C(O[C@@H]4O[C@@H](CO)[C@H](O)[C@H]4O)CCC3(C)C2CC1O[C@@H]1O[C@H](C)[C@@H](OC)[C@H](O)[C@H]1O (some centres not stated) | -27.2% (inactive)
C[C@H]1CN([C@@H](C)CO)C(=O)c2cc(NC(=O)Nc3ccccc3)ccc2O[C@H]1CN(C)S(C)(=O)=O | -21% (inactive)
COc1ccc(CN2C(=O)CC(Cc3ccc(C)cc3)C2=O)cc1OC (configuration not stated) | 4.43% (inactive)
Cc1onc(-c2c(Cl)cccc2Cl)c1C(=O)N=S(C)(C)=O | -19% (inactive)
C[C@H](CO)N1C[C@H](C)[C@H](CN(C)CC2CC2)Oc2ccc(NS(=O)(=O)c3ccccc3)cc2CC1=O | -5.84% (inactive)
Cc1ccc(Nc2nc(C)cc(C)c2C(N)=O)cc1 | -37.3% (inactive)
Cc1cc(=O)[nH]c(SCc2cn3c(C)cc(C)nc3n2)n1 | -20.5% (inactive)
COc1ccc(CCN=C2SCC(=O)N2Cc2ccccc2)cc1OC | 13.3% (inactive)
O=C(Oc1ccc(Cl)cc1)c1csc(C2COc3ccccc3O2)n1 (configuration not stated) | -8.84% (inactive)
CC(=O)Nc1ccc(Nc2c3c4c(cccc4[nH]c2=O)C(=O)c2ccccc2-3)cc1 | 88.2% (active)
Cc1ccc(S(=O)(=O)N(C)C[C@H]2Oc3ccc(NC(=O)C4CC4)cc3C(=O)N([C@H](C)CO)C[C@H]2C)cc1 | 2.25% (inactive)
CCCN(C)C[C@@H]1OCCCC[C@@H](C)Oc2ccc(NS(=O)(=O)c3c(C)noc3C)cc2C(=O)N([C@H](C)CO)C[C@@H]1C | 35.2% (inactive)
Cc1ccc(S(=O)(=O)N(C)C[C@@H]2Oc3c(NC(=O)Nc4c(C)noc4C)cccc3C(=O)N([C@@H](C)CO)C[C@@H]2C)cc1 | -32.7% (inactive)
C[C@@H]1CN([C@H](C)CO)C(=O)Cc2cc(NC(=O)Nc3ccccc3)ccc2O[C@H]1CN(C)Cc1ccc(Cl)c(Cl)c1 | -42% (inactive)
COc1ccc(CN(C)C[C@H]2Oc3c(NS(=O)(=O)c4ccccc4)cccc3C(=O)N([C@H](C)CO)C[C@@H]2C)cc1 | -36.7% (inactive)
Cc1noc(C)c1S(=O)(=O)Nc1ccc2c(c1)CC(=O)N([C@H](C)CO)C[C@@H](C)[C@@H](CN(C)Cc1ccncc1)O2 | 48% (inactive)
C[C@@H]1CN([C@H](C)CO)C(=O)c2cc(NC(=O)CCN3CCOCC3)ccc2O[C@H]1CN(C)Cc1ccc(Oc2ccccc2)cc1 | -15% (inactive)
C[C@@H]1CCCCO[C@H](CN(C)Cc2ccc(Cl)c(Cl)c2)[C@@H](C)CN([C@H](C)CO)C(=O)c2cc(NS(=O)(=O)c3cn(C)cn3)ccc2O1 | -46.4% (inactive)
C[C@@H]1CN([C@@H](C)CO)C(=O)c2cc(NC(=O)c3ccncc3)ccc2O[C@@H]1CN(C)Cc1ccncc1 | 9.73% (inactive)
CC(C)NC(=O)Nc1ccc2c(c1)C(=O)N([C@@H](C)CO)C[C@@H](C)[C@H](CN(C)Cc1ccc(C(=O)O)cc1)O2 | -19.8% (inactive)
C[C@@H]1CN([C@H](C)CO)C(=O)c2cccc(NS(=O)(=O)c3cn(C)cn3)c2O[C@H]1CN(C)Cc1ccc(C(=O)O)cc1 | 24.8% (inactive)
NC(=S)c1cnn2c(C(F)(F)F)cc(C(F)(F)F)nc12 | -19.5% (inactive)
CC[C@]1(O)C[C@@H]2CN(CCc3c([nH]c4ccccc34)[C@@](C(=O)OC)(c3cc4c(cc3OC)N(C)[C@H]3[C@@](O)(C(=O)OC)[C@H](OC(C)=O)[C@]5(CC)C=CCN6CC[C@]43[C@@H]65)C2)C1 | 88.5% (active)
